Experimental data: PubChem BioAssay (NCATS)
Inconclusive results are not listed. A call without a number means that no potency is given here. A number with no mark means an inactive call. Active and inactive are the calls of the source. The call rests on the fitted dose curve; in most records, active means well fitted inhibition curve with a large enough effect; inconclusive means small, poorly fitted or top-dose-only effect; inactive means flat fitted curve, though single readings scatter. Where a SMILES comes first, the peptide text is derived from it. [ ]: non-standard residue; d: D form.

Experiments:
CRL-7250 = normal cell line; test: Cytotoxic Profiling of Annotated Libraries Using Quantitative High-Throughput Screening (AID 1296008); details: Five cell lines viability, CellTiter-Glo ATP luminescence, 48-72 h; max response: stronger effect = lower value; further: potency means the concentration at half of the fitted maximal effect
Outline: (§1)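 Compounds were pin-transferred onto cells and incubated 48 or 72 hr at 37 degree Celsius, 95% humidity. CellTiter-Glo was added, plates sat 10 min at room temperature, then ATP-coupled luminescence was imaged as the viability read-out.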

HEK293 = test: as above; details: Five cell lines viability, CellTiter-Glo ATP luminescence, 48-72 h; max response: stronger effect = lower value
Outline: as §1

HaCat = test: as above; details: Five cell lines viability, CellTiter-Glo ATP luminescence, 48-72 h; max response: stronger effect = lower value
Outline: as §1

KB-3-1 = test: as above; details: Five cell lines viability, CellTiter-Glo ATP luminescence, 48-72 h; max response: stronger effect = lower value
Outline: as §1

NIH3T3 = test: as above; details: Five cell lines viability, CellTiter-Glo ATP luminescence, 48-72 h; max response: stronger effect = lower value
Outline: as §1

HEK293T = test: qHTS assay to identify novel small-molecules to repurpose for Merkel cell carcinoma treatment (AID 1296009); details: MCC and control cell lines, CellTiter-Glo viability, 72 h; series mostly up to 44.8 µM
Outline: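 qHTS format: cells treated with library compounds in DMSO across 8 (NPC) or 11 (MIPE) concentrations. Readout after 72 hr at 37 degree celsius was CellTiter-Glo luminescence.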
Further: nearly all actives have a fitted effect of over 60% in size.

SMILES	max response (CRL-7250) [%]	outcome (HEK293)	max response (HaCat) [%]	outcome (KB-3-1)	max response (NIH3T3) [%]	Potency (HEK293T)	outcome (CRL-7250)	outcome (NIH3T3)	outcome (HEK293T)	max response (KB-3-1) [%]	Potency (HaCat)
CC(=O)OCCC(C)CCC1C(C)(O)CCC2C(C)(C)CCCC21C (stereo unspecified)	-8.91	inactive	-0.371	inactive	-3.93	inactive					
CC1CCC23COC(=O)C2=CC(O)CC3C1(C)CCC1=CC(=O)OC1O (stereo unspecified)		inactive	-0.369	inactive		inactive	inactive	inactive			
CC(=O)O[C@H]1CC[C@@]2(CI)C(=CC[C@@H]3[C@@H]2CC[C@]2(C)[C@@H]([C@H](C)CCCC(C)C)CC[C@@H]32)C1	-3.01	inactive	4.89	inactive				inactive	inactive [at 9.27 µM]		
C=C(C(=O)OC)C1CCC2(C)C(O[C@@H]3O[C@H](CO)[C@@H](O)[C@H](O)[C@H]3O)CC(=O)C(C)C2C1O (stereo partly specified)	1.28	inactive	-1.72	inactive		inactive		inactive			
COc1ccc(C)c2sc(NC(=O)c3ccncc3)nc12		inactive	4.45	inactive	2.46	inactive	inactive				
CC(=O)OC[C@]1(O)[C@H]2[C@H](OC(=O)CC(C)C)OC=C(CO[C@@H]3O[C@H](CO)[C@@H](O)[C@H](O)[C@H]3O)[C@H]2C[C@@H]1O		inactive	-3.61	inactive		inactive	inactive	inactive			
CCNC(=O)[C@H]1O[C@H](n2cnc3c(NCC(c4ccccc4)c4ccccc4)nc(C(=O)NCCNC(=O)NC4CCN(c5ccccn5)CC4)nc32)[C@H](O)[C@@H]1O	-2.5	inactive	-11.9		1.64	inactive				2.94	
COc1cccc2c1CCC[C@H]2CN(C)CCc1ccc2ccoc2c1		inactive	3.47		-8.39	inactive	inactive			4.61	
CC1(C)CC[C@]2(C(=O)O)CC[C@]3(C)C(=CCC4[C@@]5(C)CC[C@H](O[C@@H]6O[C@H](C(=O)O)[C@@H](O)[C@H](O)[C@H]6O)C(C)(CO)C5CC[C@]43C)C2C1 (stereo partly specified)	4.13	inactive	-0.619	inactive	-4.92	inactive					
CC1CCC2(C)C(CC(O)C(O)C23CO3)C1(C)CCC1=CC(O)OC1=O (stereo unspecified)	3.32	inactive	0.263		-4.84	inactive				-2.97	
COC1CC(=O)C23C(=O)NC(CC(C)C)C2C(C)C(C)=CC3/C=C(\C)CCC1O (stereo unspecified)		inactive	-17.4		-0.706	inactive	inactive			0.905	
C[C@@H]1O[C@@H](O[C@H]2[C@H](OC(=O)C34CCC5(C)C(=CCC6C7(C)CC(O)C(O[C@@H]8O[C@H](C(=O)O)[C@@H](O)[C@H](O)[C@H]8O)C(C)(C(=O)O)C7CCC65C)C3CC(C)(C)CC4O)O[C@H](C)[C@@H](O)[C@@H]2O)[C@H](O)[C@@H](O[C@@H]2OC[C@](O)(CO)[C@H]2O[C@@H]2O[C@H](CO)[C@@H](O)[C@H](O)[C@H]2O)[C@H]1O (stereo partly specified)	-4.39	inactive	-8.41	inactive				inactive	inactive [at 9.27 µM]		
Cc1c(CN(C)C(=O)/C=C/c2cnc3c(c2)CCC(=O)N3)oc2ccccc12		inactive	1.29		-2.06	inactive	inactive			9.61	
C[C@@H](OC(=O)/C=C/c1ccc(O)cc1)C1=C[C@]2(C=C[C@@H]3C(C(=O)O)=CO[C@@H](O[C@@H]4O[C@H](CO[C@@H]5O[C@H](CO)[C@@H](O)[C@H](O)[C@H]5O)[C@@H](O)[C@H](O)[C@H]4O)[C@@H]32)OC1=O	1.07	inactive	4.46		2.02	inactive				4.2	
COC(=O)C1(Cc2ccc(O)cc2)OC(=O)C(OC)=C1c1ccc(O)cc1 (stereo unspecified)	-4.87	inactive	-3.39	inactive		inactive		inactive			
C=C(C)[C@@H](C)[C@H]1O[C@]23C[C@]4(CO2)C(CCC2[C@@]5(C)CC[C@H](O[C@@H]6OC[C@H](O)[C@H](O[C@@H]7O[C@H](CO)[C@@H](O)[C@H](O)[C@H]7O)[C@H]6O[C@@H]6O[C@@H](CO)[C@H](O)[C@H]6O)C(C)(C)C5CC[C@]24C)C3[C@@](C)(O)[C@@H]1OC(C)=O (stereo partly specified)		inactive	-4.68				inactive	inactive	inactive [at 9.27 µM]	-3.84	
CC12CCC3c4ccc(O)cc4CCC3C1CCC2OC1OC(C(=O)O)C(O)C(O)C1O (stereo unspecified)		inactive	2.12	inactive	1.3	inactive	inactive				
CC(C)CC1(C(=O)OCc2ccc(O[C@@H]3O[C@H](CO)[C@@H](O)[C@H](O)[C@H]3O)cc2)CC(=O)OC(C(=O)O)CC(=O)OCC2OC(O1)C(OC(=O)/C=C/c1ccc(O)cc1)C(O)C2O (stereo partly specified)	2.72	inactive	-1.08					inactive	inactive [at 9.27 µM]	8.15	

SMILES	max response (CRL-7250) [%]	outcome (HEK293)	max response (HaCat) [%]	outcome (KB-3-1)	max response (NIH3T3) [%]	Potency (HEK293T)	outcome (CRL-7250)	outcome (NIH3T3)	outcome (HEK293T)	max response (KB-3-1) [%]	Potency (HaCat)
CC(C)C(=O)c1cn(CC(=O)COc2ccc(Oc3ccccc3)cc2)c2ccc(C(=O)O)cc12	3.02	inactive	-4.02		-1.24	inactive				-0.497	
CC1(CO)CC[C@]2(C(=O)O[C@@H]3O[C@H](CO)[C@@H](O)[C@H](O)[C@H]3O)CC[C@]3(C)C(=CCC4[C@@]5(C)C[C@H](O)[C@H](O[C@@H]6OC[C@@H](O)[C@H](O)[C@H]6O)[C@@](C)(CO)C5CC[C@]43C)C2C1 (stereo partly specified)		inactive	-24.8	inactive	2.22		inactive		inactive [at 9.27 µM]		
CNC(=O)c1ccc2cc([C@@]3(O)CCn4cncc43)ccc2c1		inactive	4.91	inactive		inactive	inactive	inactive			
COc1c2c(c(C)c3c1C(=O)OC3)O[C@@]1(C)C[C@@H](O)[C@]34O[C@](OC)(CC[C@]3(C)[C@H]1C2)OC4(C)C		inactive	-1.6	inactive	2.2	inactive	inactive				
CC(=O)N[C@H](Cc1ccc(O)cc1)C(=O)N[C@H](CCCN=C(N)N)C(=O)N[C@H](Cc1ccccc1)C(N)=O (Ac-[dY]-[dR]-[dF]-NH2)	-2.02	inactive	-6.09	inactive		inactive		inactive			
Cc1cc(N2CCCCC2)nc2ccccc12	-12.2	inactive	-14.3	inactive		inactive		inactive			
O=C1NCc2nc3ccccc3c(=O)n2C1Cc1c[nH]c2ccccc12 (stereo unspecified)	-3.24	inactive	1.57			inactive		inactive		3.31	
O=C(CCO[C@@H]1O[C@H](CO)[C@@H](O)[C@H](O)[C@H]1O)c1ccc(O)cc1	3.35	inactive	-12	inactive	-1.69	inactive					
C=C1CC[C@H]2[C@@](C)(CCC[C@@]2(C)C(=O)O)[C@@H]1CCC(C)CCO (stereo partly specified)	-8.65	inactive	1.39		3.89	inactive				2.57	
COc1c(OC2OC(CO)C(O)C(O)C2O)ccc(O)c1C(=O)OCc1ccccc1O[C@@H]1O[C@H](CO)[C@@H](O)[C@H](O)[C@H]1O (stereo partly specified)		inactive	3.76	inactive	-1.73	inactive	inactive				
COC1C2=C(COC2=O)C2(C)CCCC(C)(CO)C2C1OC(=O)c1ccccc1 (stereo unspecified)		inactive	-2.64	inactive		inactive	inactive	inactive			
CC1(C)CC2C(C1)C1(C)CCC13OC3(CO)C2O (stereo unspecified)	-2.76	inactive	-6.47	inactive	5	inactive					
C[C@@H]1O[C@@H](O[C@H]2[C@H](O[C@H]3CC[C@@]4(C)C(CC[C@]5(C)C4CC=C4C6CC(C)(C)CC[C@]6(C(=O)O[C@@H]6O[C@H](CO[C@@H]7O[C@H](CO)[C@@H](O[C@@H]8O[C@@H](C)[C@H](O)[C@@H](O)[C@H]8O)[C@H](O)[C@H]7O)[C@@H](O)[C@H](O)[C@H]6O)CC[C@]45C)[C@]3(C)CO)OC[C@H](O)[C@@H]2O)[C@H](O)[C@H](O)[C@H]1O (stereo partly specified)		inactive	-8.43		-6.66		inactive		inactive [at 9.27 µM]	4.12	
COc1cc(/C=C/C(=O)OC2CC(OC(C)=O)C(OC(C)=O)C3C2CCC2C(=O)OC(c4ccoc4)CC23C)ccc1O[C@@H]1O[C@H](CO)[C@@H](O)[C@H](O)[C@H]1O (stereo partly specified)	-8.1	inactive			-18.6	inactive				-0.283	6.11 µM (active)
CCNC(=O)[C@@H]1CCCN1C(=O)[C@H](CCCN=C(N)N)NC(=O)[C@H](CC(C)C)NC(=O)[C@@H](C)NC(=O)[C@H](Cc1ccc(O)cc1)NC(=O)[C@H](CO)NC(=O)[C@H](Cc1c[nH]c2ccccc12)NC(=O)[C@H](Cc1cnc[nH]1)NC(=O)[C@@H]1CCC(=O)N1		inactive	-3.68		-1.38	inactive	inactive			8.19	
OCC1OC(Oc2cc(O)c3c(c2)OC(c2ccc(O)cc2)C(O)C3)C(O)C1O (stereo unspecified)	-1.28	inactive	-8.75		2.06	inactive				9.04	
COc1ccc2c(c1)O[C@H](O[C@@H]1O[C@H](CO)[C@@H](O)[C@H](O)[C@H]1O)C(=O)N2		inactive	-4.71	inactive		inactive	inactive	inactive			
CC1(C)C(=O)C(C)(C)c2cc(C(=O)Nc3ccc(C(=O)O)cc3)ccc21	2.14	inactive	-8.59	inactive		inactive		inactive			
